Results as given in PubChem BioAssay.
Values joined by “and” are separate entries in the source; they are usually repeats but may differ in a detail not shown here. Equal values may be shown once. Results filed as inconclusive are left out. The source holds several records for some structures; these can differ, active in one and inactive in another. Active and inactive are the calls of the source.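 Rule for the calls, unless noted: active = normalized viability below 100% at a tested concentration; inactive = the rest.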

Key:
[1] = growth inhibition of DIPG glioma cells, dose response, cell-based, SU-DIPG-XVII, MIPE5.0, CellTiter-Glo, qHTS (AID 1347060; cut-off not given, nearly all actives have AC50 up to about 26 µM;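 note: cells exposed to compound for 48 hours before viability readout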); conditions: SU-DIPG-XVII viability, CellTiter-Glo ATP luminescence
[2] = growth inhibition of DIPG glioma cells, dose response, cell-based, SU-DIPG-XIII, MIPE4.0, CellTiter-Glo, qHTS (AID 1347061; cut-off not given, nearly all actives have AC50 up to about 37 µM;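 note: cells exposed to compound for 48 hours before readout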); conditions: SU-DIPG-XIII viability, CellTiter-Glo ATP luminescence
[3] = growth inhibition of DIPG glioma cells, dose response, cell-based, JHH-DIPG-1, MIPE4.0, CellTiter-Glo, qHTS (AID 1347062; cut-off not given, nearly all actives have AC50 up to about 27 µM;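 note: cells exposed to compound for two days before readout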); conditions: JHH-DIPG-1 viability, CellTiter-Glo ATP luminescence
[4] = growth inhibition of DIPG glioma cells, dose response, cell-based, SU-DIPG-IV, MIPE4.0, CellTiter-Glo, qHTS (AID 1347063; cut-off not given, nearly all actives have AC50 up to about 30 µM;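 note: compound exposure lasted 48 hours before the viability readout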); conditions: SU-DIPG-IV viability, CellTiter-Glo ATP luminescence
[5] = growth inhibition of DIPG glioma cells, dose response, cell-based, SU-DIPG-XIII, MIPE5.0, CellTiter-Glo, qHTS (AID 1347064; cut-off not given, nearly all actives have AC50 up to about 23 µM;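 note: cells exposed to compound for 48 hours before the viability read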); conditions: SU-DIPG-XIII viability, CellTiter-Glo ATP luminescence
[6] = viability loss in pontine glioma line – cell-based, SU-DIPG-XXV, MIPE5.0, CellTiter-Glo, qHTS, dose response (AID 1347065; cut-off not given, nearly all actives have AC50 up to about 26 µM;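 note: cells exposed to compound for 48 hours before ATP readout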); conditions: CellTiter-Glo ATP luminescence
[7] = SU-DIPG-VI glioma cell viability, MIPE4.0 library, CellTiter-Glo luminescence, qHTS (AID 1347066; cut-off not given, nearly all actives have AC50 up to about 30 µM;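 note: cells exposed to compound for 48 hours before readout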); conditions: CellTiter-Glo ATP luminescence
[8] = JHH-DIPG-1 glioma cell viability, MIPE5.0 library, CellTiter-Glo luminescence, qHTS (AID 1347067; cut-off not given, nearly all actives have AC50 up to about 26 µM;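 note: cells exposed to compound for 48 hours before readout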); conditions: JHH-DIPG-1 glioma viability, CellTiter-Glo ATP luminescence
[9] = sensitizers of A549 cells to miR-34 induction, primary screen, imaging, A549 dox-inducible miR-34, nuclei and caspase counts (AID 1347080;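 active = compounds whose cell count with miR-34 switched on is under 0.7 times the count with it off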); conditions: A549 miR-34 inducible, Hoechst nuclei count, 48 h
[10] = modifiers of HSF1 nuclear foci, imaging, Selleck Cancer Library (AID 1347162; in the data active = plate-normalised HSF1 focus index below about 0.46); conditions: human cells, at 10 µM; SSMD: measured here: HSF1 foci SSMD mean; cell count: measured here: cell number; plate-normalised HSF1 focus index: stronger effect = lower value
[11] = survival rescue of mitochondrial mutant cells in low glucose, primary screen, MELAS cybrids, Rieske KO mouse fibroblasts, CellTiter-Glo (AID 1508586;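 active = mean z-score across replicates of 1.96 or higher in either the MELAS or the Rieske mutant cell line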;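 note: z relative to plate mean and SD of compound and empty wells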)
[12] = ovarian cancer cell viability with rucaparib, profiling panel, oncology-focused library, rucaparib conditional (AID 1508598); conditions: patient-derived ovarian cancer cells, CellTiter-Glo viability, 144 h, stronger effect = lower value
[13] = LFS_MB_P medulloblastoma growth inhibition, cell-based, chromothripsis tumors, cisplatin or BGB combos (AID 1671449; in the data active = inhibition above about 80%;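 note: cells exposed for 96 hours; 0% = vehicle DMSO and 100% = killing by high DMSO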); conditions: LFS_MB_P medulloblastoma cells
[14] = HDN33 neuroblastoma growth inhibition, cell-based, chromothripsis tumors, cisplatin or BGB combos (AID 1671450; in the data active = inhibition above about 80%;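 note: cells exposed to compound for four days; 0% = vehicle DMSO and 100% = cell killing by high DMSO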); conditions: HDN33 neuroblastoma cells, stronger effect = higher value
[15] = ICB984 medulloblastoma cell growth inhibition, synergistic combos for chromothripsis tumors, cisplatin or BGB combos (AID 1671451; call rule not given here;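 note: cells exposed for 96 hours before readout; 0% = vehicle DMSO and 100% = killing by high DMSO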); conditions: ICB984 medulloblastoma cells, drug combinations, stronger effect = higher value
[16] = HTB85 osteosarcoma cell growth inhibition, synergistic combos for chromothripsis tumors, BGB or cisplatin IC20 combos (AID 1671453; in the data active = inhibition above about 80%;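 note: cells exposed for 96 hours before readout; 0% = vehicle DMSO and 100% = high DMSO killing control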); conditions: HTB85 osteosarcoma cells, drug combinations, stronger effect = higher value
[17] = MDA-MB-436 breast carcinoma cell growth inhibition, synergistic combos for chromothripsis tumors, BGB or cisplatin combos (AID 1671458; call rule not given here;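 note: cells exposed for 96 hours; 0% = vehicle DMSO and 100% = killing by high DMSO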); conditions: MDA-MB-436 breast carcinoma growth inhibition, drug combinations, stronger effect = higher value
[18] = growth inhibition of BT084 medulloblastoma cells, cell-based, ICGC_MB145, cisplatin and BGB IC40 combos (AID 1671461; in the data active = inhibition above about 80%;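 note: cells exposed to drugs for 96 hours; 0% = vehicle DMSO and 100% = high DMSO full killing control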); conditions: drug combinations, stronger effect = higher value
[19] = growth inhibition of RCMB18 medulloblastoma cells, cell-based, cisplatin and BGB IC40 combos (AID 1671462; in the data active = inhibition above about 80%;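 note: cells exposed to compound for four days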); conditions: stronger effect = higher value
[20] = SU-DIPG-XXV glioma cell viability, MIPE5.0 library, qHTS (AID 1347068; cut-off not given, nearly all actives have IC50 up to about 30 µM;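 note: cells exposed to compound for 48 hours before viability readout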)

In the case of `C#Cc1cccc(Nc2ncnc3cc(OC)c(OCCCCCCC(=O)NO)cc23)c1`, the AC50 [1] was 742 nM (active), the AC50 [2] was 398 nM (active) and the AC50 [3] was 148 nM (active). The AC50 [4] was 418 nM (active), the AC50 [5] was 661 nM (active) and the AC50 [6] was 417 nM (active). The AC50 [7] was 74.3 nM (active), the AC50 [8] was 833 nM (active) and the fold change ([9]; stronger effect = lower value, cell number ratio, induced over uninduced) was 0.901 (inactive). For the same molecule, the fold change ([9]; measured here: relative caspase fold change +Dox/-Dox) was 0.807, the cell count ([9]; measured here: total cells with miR-34 induction, stronger effect = lower value) was 1090 and the cell count ([9]; measured here: total cells without miR-34 induction) was 1210. For the same molecule, the SSMD [10] was -4.22, the cell count [10] was 7310 and the plate-normalised HSF1 focus index [10] was 0.849 (inactive). The z-score ([11]; MELAS cybrid survival, CellTiter-Glo 48 h, stronger effect = higher value) was 1.07 (inactive), the z-score ([11]; Rieske KO mouse fibroblast survival, CellTiter-Glo 72 h) was 1.33 and the viability ([12]; at 0.000305 µM, OCI-C5x cells, with rucaparib 10 µM, 100% = cells with rucaparib alone) was 114% (inactive). The viability ([12]; at 0.000305 µM, OCI-C5x cells, without rucaparib) was 114% (inactive), the viability ([12]; at 0.000305 µM, OCI-P5x cells, with rucaparib 20 µM, 100% = cells with rucaparib alone) was 108% (inactive) and the viability ([12]; at 0.000305 µM, OCI-P5x cells, without rucaparib) was 96.4% (active). The viability ([12]; at 0.00122 µM, OCI-C5x cells, with rucaparib 10 µM, 100% = cells with rucaparib alone) was 111% (inactive), the viability ([12]; at 0.00122 µM, OCI-C5x cells, without rucaparib) was 113% (inactive) and the viability ([12]; at 0.00122 µM, OCI-P5x cells, with rucaparib 20 µM, 100% = cells with rucaparib alone) was 104% (inactive). For the same molecule, the viability ([12]; at 0.00122 µM, OCI-P5x cells, without rucaparib) was 98.8% (active), the viability ([12]; at 0.00488 µM, OCI-C5x cells, with rucaparib 10 µM, 100% = cells with rucaparib alone) was 118% (inactive) and the viability ([12]; at 0.00488 µM, OCI-C5x cells, without rucaparib) was 106% (inactive). The viability ([12]; at 0.00488 µM, OCI-P5x cells, with rucaparib 20 µM, 100% = cells with rucaparib alone) was 113% (inactive), the viability ([12]; at 0.00488 µM, OCI-P5x cells, without rucaparib) was 111% (inactive) and the viability ([12]; at 0.0195 µM, OCI-C5x cells, with rucaparib 10 µM, 100% = cells with rucaparib alone) was 112% (inactive). The viability ([12]; at 0.0195 µM, OCI-C5x cells, without rucaparib) was 112% (inactive), the viability ([12]; at 0.0195 µM, OCI-P5x cells, with rucaparib 20 µM, 100% = cells with rucaparib alone) was 110% (inactive) and the viability ([12]; at 0.0195 µM, OCI-P5x cells, without rucaparib) was 109% (inactive). The viability ([12]; at 0.0781 µM, OCI-C5x cells, with rucaparib 10 µM, 100% = cells with rucaparib alone) was 113% (inactive), the viability ([12]; at 0.0781 µM, OCI-C5x cells, without rucaparib) was 113% (inactive) and the viability ([12]; at 0.0781 µM, OCI-P5x cells, with rucaparib 20 µM, 100% = cells with rucaparib alone) was 107% (inactive). For the same molecule, the viability ([12]; at 0.0781 µM, OCI-P5x cells, without rucaparib) was 108% (inactive), the viability ([12]; at 0.313 µM, OCI-C5x cells, with rucaparib 10 µM, 100% = cells with rucaparib alone) was 87.3% (active) and the viability ([12]; at 0.313 µM, OCI-C5x cells, without rucaparib) was 85.9% (active). For the same molecule, the viability ([12]; at 0.313 µM, OCI-P5x cells, with rucaparib 20 µM, 100% = cells with rucaparib alone) was 91.1% (active), the viability ([12]; at 0.313 µM, OCI-P5x cells, without rucaparib) was 98.9% (active) and the viability ([12]; at 1.25 µM, OCI-C5x cells, with rucaparib 10 µM, 100% = cells with rucaparib alone) was 10.5% (active). For the same molecule, the viability ([12]; at 1.25 µM, OCI-C5x cells, without rucaparib) was 39.1% (active), the viability ([12]; at 1.25 µM, OCI-P5x cells, with rucaparib 20 µM, 100% = cells with rucaparib alone) was 3.13% (active) and the viability ([12]; at 1.25 µM, OCI-P5x cells, without rucaparib) was 21.8% (active). The viability ([12]; at 5 µM, OCI-C5x cells, with rucaparib 10 µM, 100% = cells with rucaparib alone) was 5.56% (active), the viability ([12]; at 5 µM, OCI-C5x cells, without rucaparib) was 5.78% (active) and the viability ([12]; at 5 µM, OCI-P5x cells, with rucaparib 20 µM, 100% = cells with rucaparib alone) was 1.22% (active). The viability ([12]; at 5 µM, OCI-P5x cells, without rucaparib) was 1.21% (active), the inhibition ([13]; at 0.5 µM, stronger effect = higher value) was 17.8% (inactive) and 78.4% (inactive) and the inhibition ([13]; measured here: combination with BGB IC20, at 0.005 µM) was -22.9% and -21.6%. The inhibition ([13]; measured here: combination with BGB IC40, at 0.005 µM) was -38.4% and -30.8%, the inhibition ([13]; measured here: combination with BGB IC40, at 0.05 µM) was -32.8% and -22.5% and the inhibition ([13]; measured here: combination with cisplatin, at 0.5 µM, stronger effect = higher value) was 83.8% and 104%. For the same molecule, the inhibition ([13]; measured here: combination with cisplatin, at 5 µM, stronger effect = higher value) was 112% and 113%, the inhibition ([14]; BGB combo, at 5 µM) was 99.5% and 95.1% and the inhibition ([14]; at 0.5 µM) was -1.62% (inactive) and 3.24% (inactive). The inhibition ([14]; cisplatin combo, at 5 µM) was 99.9% and 94.2%, the inhibition ([14]; measured here: with BGB IC20 combination, at 0.5 µM) was -9.96% and -0.599% and the inhibition ([14]; measured here: with cisplatin IC20 combination, at 0.5 µM) was 6.06% and 12.1%. The inhibition ([14]; single agent, at 5 µM) was 99.8% and 96.9%, the inhibition ([15]; BGB IC20 combo, at 0.005 µM) was 68.4% and 23% and the inhibition ([15]; BGB IC40 combo, at 0.005 µM) was 78.3% and 29.4%. For the same molecule, the inhibition ([15]; BGB IC40 combo, at 0.05 µM) was 98% and 101%, the inhibition ([15]; at 0.5 µM) was -18.6% (inactive) and -24.1% (inactive) and the inhibition ([15]; cisplatin combo, at 0.05 µM) was 97.9% and 101%. For the same molecule, the inhibition ([15]; cisplatin combo, at 0.5 µM) was -22% and -24.1%, the inhibition ([15]; cisplatin combo, at 5 µM) was -70.9% and -33.8% and the inhibition ([15]; measured here: 5 uM single agent, at 5 µM) was -13.9% and -10.2%. For the same molecule, the inhibition ([16]; at 0.5 µM) was 11.7% (inactive) and 4.4% (inactive), the inhibition ([16]; measured here: with BGB IC20, at 0.5 µM) was -2.94% and -22.5% and the inhibition ([16]; measured here: with BGB IC20, at 5 µM) was 99.7% and 73%. The inhibition ([16]; measured here: with cisplatin IC20, at 0.5 µM) was 26% and 9.91%, the inhibition ([16]; measured here: with cisplatin IC20, at 5 µM) was 67.6% and 94.8% and the inhibition ([16]; single agent, at 5 µM) was 99.9% and 74.9%. For the same molecule, the inhibition ([17]; at 0.5 µM) was -4.99% (inactive) and -13.2% (inactive), the inhibition ([17]; measured here: BGB combination, at 0.5 µM) was -10.9% and -11.9% and the inhibition ([17]; measured here: BGB combination, at 5 µM) was 61.3% and 55.7%. The inhibition ([17]; measured here: cisplatin combination, at 0.5 µM) was -18.9% and -27.4%, the inhibition ([17]; measured here: cisplatin combination, at 5 µM) was 74.5% and 60.7% and the inhibition ([18]; at 0.5 µM) was 82% (active) and 58.2% (inactive). The inhibition ([18]; cisplatin combination, at 0.5 µM) was 99.1% and 87.2%, the inhibition ([18]; cisplatin combination, at 5 µM) was 103% and 101% and the inhibition ([18]; measured here: BGB IC40 combination 0.05 uM, at 0.05 µM) was -29.2% and 20%. For the same molecule, the inhibition ([18]; single agent, at 5 µM) was 106% and 108%, the inhibition ([19]; at 0.5 µM) was 69.7% (inactive) and 45.9% (inactive) and the inhibition ([19]; cisplatin combo, at 5 µM) was 96.3%. The inhibition ([19]; measured here: BGB IC40 combination, at 0.05 µM) was -10.5% and -3.2%, the inhibition ([19]; measured here: combination with cisplatin, at 0.5 µM) was 82.3% and 57.4% and the inhibition ([19]; single agent, at 5 µM) was 89.6% and 92.4%.

For `Cc1cc(Nc2ncc3c(n2)N(C)C(=O)N(c2cc(NC(=O)c4cccc(C(F)(F)F)c4)ccc2C)C3)n(C)n1`, the AC50 [1] was 118 nM (active), the AC50 [2] was 1480 nM (active) and the AC50 [3] was 418 nM (active). The AC50 [4] was 209 nM (active), the AC50 [5] was 105 nM (active) and the AC50 [6] was 59 nM (active). For the same molecule, the AC50 [8] was 263 nM (active) and the IC50 [20] was 209 nM (active).
